More than one record can exist for a structure, and the calls need not agree. Calls of active or inactive are those of the source. The calls were made as follows: active = hit-call score of the fitted dose curve at least 0.9, where 1 is the maximum; inactive = score below 0.9.
How the values were obtained:
[1] = APR_HepG2_P-H2AX_72hr: Apredica 72-hour HepG2 Assay for H2AX Phosphorylation (AID 2282916); conditions: imaging, actives raise or lower the signal;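 also: phospho-histone H2A.x immunostain intensity per cell marking DNA damage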
In short: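 Human hepatoma HepG2 cells are dosed across ten concentrations (0.39 to 200 uM, 0.5% v/v DMSO) and incubated 72 hr. Phospho-histone H2A.x is then detected by antibody staining alongside c-Jun and Hoechst, and quantified by automated fluorescence imaging.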

[2] = APR_HepG2_MitoMembPot_72hr: Apredica 72-hour HepG2 Assay for Mitochondrial Membrane Potential (AID 2282917); conditions: imaging, actives raise or lower the signal
In short: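 HepG2 cells exposed 72 h to compounds at 0.39–200 uM (0.5% v/v DMSO, duplicates); MitoTracker Red CMXRos 250 nM loaded 30 min before 3.7% formaldehyde fixation, imaged by HCS fluorescence. Bidirectional fit versus DMSO.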

[3] = APR_HepG2_MitoticArrest_72hr: Apredica 72-hour HepG2 Assay for Mitotic Arrest (AID 2282918); conditions: high-content imaging, actives raise or lower the signal
In short: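 HepG2 cells treated 72 h at 0.39–200 uM, 0.5% DMSO final; formaldehyde-fixed, stained with Hoechst 33342 and phospho-histone H3 antibody, imaged by high-content fluorescence; bidirectional fit versus DMSO.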

[4] = APR_HepG2_MicrotubuleCSK_72hr: Apredica 72-hour HepG2 Assay for Microtubule CSK Stabilty (AID 2282919); conditions: HepG2 microtubule cytoskeleton, high-content imaging, actives raise or lower the signal
In short: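 Ten-point dosing (0.39–200 uM, 0.5% DMSO) of HepG2 for 72 hr, with taxol as the cytoskeletal positive control. The cells were formaldehyde-fixed and then stained with alpha-tubulin/Cy5 and Hoechst. Imaging at 20x used a −2 um Z offset for tubulin.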

[5] = APR_HepG2_P-H2AX_24hr: Apredica 24-hour HepG2 Assay for H2AX Phosphorylation (AID 2282920); conditions: high-content imaging, actives raise or lower the signal
In short: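 HepG2 cells dosed 24 h at 0.39–200 uM (10 points, duplicate, 0.5% DMSO final). Formaldehyde-fixed and permeabilized, then immunostained for phospho-H2A.x with Hoechst. Fluorescence quantified by high-content imaging, fitted bidirectionally versus DMSO.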

[6] = APR_HepG2_StressKinase_72hr: Apredica 72-hour HepG2 Assay for Stress Kinase (AID 2282921); conditions: HepG2 stress kinase (phospho-c-Jun) imaging, actives raise or lower the signal
In short: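 After a 72 h compound treatment spanning 0.39 to 200 uM, formaldehyde-fixed cells are labelled for phosphorylated c-Jun and nuclei, imaged by automated fluorescence microscopy, and activity is fitted in both directions relative to DMSO controls.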

[7] = APR_HepG2_StressKinase_24hr: Apredica 24-hour HepG2 Assay for Stress Kinase (AID 2282922); conditions: HepG2 stress kinase (phospho-c-Jun) imaging, actives raise or lower the signal
In short: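 After 24 hr compound treatment (up to 200 uM, final DMSO 0.5% v/v), HepG2 cells are fixed and multiplex-labeled; phospho-c-Jun intensity is captured by high-content fluorescence imaging and analyzed relative to DMSO.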

[8] = APR_HepG2_p53Act_72hr: Apredica 72-hour HepG2 Assay for p53 Activation (AID 2282923); conditions: high-content imaging, actives raise or lower the signal;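 also: average cellular p53 protein immunofluorescence intensity in HepG2 cells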
In short: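 Imaging-based endpoint: after 72 hr compound exposure (up to 200 uM, 0.5% DMSO), fixed and permeabilized monolayers were labelled with anti-p53 antibody and imaged; signal change in either direction was fitted relative to DMSO controls.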

[9] = APR_HepG2_MitoMass_72hr: Apredica 72-hour HepG2 Assay for Mitochondrial Mass (AID 2282924); conditions: high-content imaging, actives raise or lower the signal;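 also: MitoTracker Red CMXRos stain intensity per cell imaged as mitochondrial mass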
In short: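 Steps: treat HepG2 72 hr (0.39–200 uM, duplicate wells); load MitoTracker Red CMXRos, 250 nM, 30 min; fix with 3.7% formaldehyde, permeabilise with 0.5% Triton X-100; capture images, nuclei via Hoechst 33342; fit bidirectionally against DMSO.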

[10] = APR_HepG2_NuclearSize_72hr: Apredica 72-hour HepG2 Assay for Nuclear Size (AID 2282925); conditions: high-content imaging, actives raise or lower the signal
In short: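 Compounds (0.39–200 uM, final DMSO 0.5%) were applied to HepG2 for 72 hr. Cells were then formaldehyde-fixed, permeabilized and labelled with Hoechst 33342. Nuclear diameter was quantified from six images per well.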

[11] = ATG_CRE_CIS: Attagene CIS-FACTORIAL HepG2 Assay for human cAMP Responsive Element (CRE) binding protein 3 (AID 2282926); conditions: HepG2 CRE cis-reporter, Attagene multiplexed mRNA; actives raise or lower the signal
In short: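 Induced reporter mRNA from a CRE cis element, measured in HepG2 among many multiplexed units at 24 h. Detection used RT-PCR plus capillary electrophoresis of fluorescent fragments; DMSO served as negative control.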

[12] = ATG_DR4_LXR_CIS: Attagene CIS-FACTORIAL HepG2 Assay for human Liver X Receptor (LXR), DR4 submotif (AID 2282929); conditions: HepG2 Attagene DR4 cis-reporter, mRNA transcription; actives raise or lower the signal
In short: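 HepG2 cells transiently transfected with cis-promoter-driven multiplexed reporter units (DR4 element) were dosed for 24 h. Reporter mRNA was quantified by RT-PCR, fluorescent primer extension, HpaI digestion and capillary electrophoresis; bidirectional fitting versus DMSO baseline.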

[13] = biological target: Aryl hydrocarbon receptor (Homo sapiens) (UniProt P35869); experiment: ATG_Ahr_CIS: Attagene CIS-FACTORIAL HepG2 Assay for human Aryl Hydrocarbon Receptor (Ahr) (AID 2282930); conditions: HepG2 AhR cis-factorial reporter transcription; actives raise or lower the signal
Aryl hydrocarbon receptor (Homo sapiens), sequence (P35869 whole entry, looked up): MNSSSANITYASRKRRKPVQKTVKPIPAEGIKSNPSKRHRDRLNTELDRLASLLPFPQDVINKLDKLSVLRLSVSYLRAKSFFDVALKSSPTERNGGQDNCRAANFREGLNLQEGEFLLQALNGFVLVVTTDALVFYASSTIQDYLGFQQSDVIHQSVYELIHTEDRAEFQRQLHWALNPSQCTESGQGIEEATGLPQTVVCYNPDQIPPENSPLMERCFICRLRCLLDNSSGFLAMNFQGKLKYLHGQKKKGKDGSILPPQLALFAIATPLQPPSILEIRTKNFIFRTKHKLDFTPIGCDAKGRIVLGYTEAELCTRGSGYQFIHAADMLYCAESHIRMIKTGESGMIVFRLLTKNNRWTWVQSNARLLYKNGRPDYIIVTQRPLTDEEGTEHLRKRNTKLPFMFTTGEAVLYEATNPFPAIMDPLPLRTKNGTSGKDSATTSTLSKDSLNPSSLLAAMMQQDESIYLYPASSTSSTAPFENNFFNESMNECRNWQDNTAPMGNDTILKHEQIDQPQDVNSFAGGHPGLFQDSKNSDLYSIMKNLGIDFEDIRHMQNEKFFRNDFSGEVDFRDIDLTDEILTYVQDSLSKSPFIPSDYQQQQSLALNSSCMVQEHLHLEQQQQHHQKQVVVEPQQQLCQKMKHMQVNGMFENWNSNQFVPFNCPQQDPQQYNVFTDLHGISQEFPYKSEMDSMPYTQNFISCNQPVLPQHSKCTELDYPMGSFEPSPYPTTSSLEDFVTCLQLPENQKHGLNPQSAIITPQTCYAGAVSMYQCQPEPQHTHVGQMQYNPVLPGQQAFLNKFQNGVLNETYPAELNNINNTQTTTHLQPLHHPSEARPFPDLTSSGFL
In short: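 Following 24 h of chemical dosing, transfected HepG2 liver cells with cis-driven reporter units were lysed for RNA; reporter mRNA was quantified via RT-PCR and capillary electrophoresis, and responses fitted bidirectionally from DMSO.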

[14] = ATG_AP_1_CIS: Attagene CIS-FACTORIAL HepG2 Assay for human Activator Protein 1 (AP-1) (AID 2282931); conditions: HepG2 Attagene cis-factorial AP-1 reporter mRNA; actives raise or lower the signal
In short: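 HepG2 cells transiently transfected with cis-element-driven multiplex reporter units; 24 h compound exposure. Reporter mRNA quantified by RT-PCR, FAM-labelled fragments resolved by capillary electrophoresis; bidirectional fit versus DMSO baseline.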

[15] = ATG_BRE_CIS: Attagene CIS-FACTORIAL HepG2 Assay for human Bone Morphogenetic Protein (BMP) Response Element (BRE) (AID 2282933); conditions: HepG2 BMP response element reporter, Attagene transcription factor profiling; actives raise or lower the signal
In short: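 Gain- or loss-of-signal was derived by bidirectional fitting against DMSO controls. The signal came from reporter mRNA, measured by RT-PCR and capillary electrophoresis, in HepG2 cells transiently carrying multiple reporter units and dosed for 24 h.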

[16] = biological target: Retinoic acid receptor alpha (Homo sapiens) (UniProt P10276); experiment: ATG_DR5_RAR_CIS: Attagene CIS-FACTORIAL HepG2 Assay for human Retinoic Acid Receptor Alpha (RARE), DR5 submotif (AID 2282934); conditions: HepG2 Attagene cis-factorial RARE DR5 reporter, mRNA; actives raise or lower the signal
Retinoic acid receptor alpha (Homo sapiens), sequence (P10276 whole entry, looked up): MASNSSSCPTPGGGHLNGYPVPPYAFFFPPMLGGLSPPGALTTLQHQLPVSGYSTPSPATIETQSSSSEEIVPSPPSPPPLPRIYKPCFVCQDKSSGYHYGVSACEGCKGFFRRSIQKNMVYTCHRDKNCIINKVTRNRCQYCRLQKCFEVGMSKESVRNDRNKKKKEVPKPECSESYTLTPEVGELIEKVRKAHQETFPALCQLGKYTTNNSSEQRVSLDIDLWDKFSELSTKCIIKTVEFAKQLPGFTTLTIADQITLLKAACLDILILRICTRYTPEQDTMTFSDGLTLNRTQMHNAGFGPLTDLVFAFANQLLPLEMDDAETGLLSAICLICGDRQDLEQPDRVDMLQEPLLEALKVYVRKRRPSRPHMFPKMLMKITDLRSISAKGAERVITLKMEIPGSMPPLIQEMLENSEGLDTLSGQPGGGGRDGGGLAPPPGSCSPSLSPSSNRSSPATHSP
In short: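 Transfected HepG2 reporter cells are exposed to chemicals for 24 h. Then RNA is extracted and the DR5 element reporter transcript is measured by RT-PCR and capillary electrophoresis, with bidirectional curve fitting relative to DMSO.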

[17] = biological target: Transcription factor E2F1 (Homo sapiens) (UniProt Q01094); experiment: ATG_E2F_CIS: Attagene CIS-FACTORIAL HepG2 Assay for human E2F Transcription Factor 1 (AID 2282935); conditions: HepG2 Attagene cis-reporter, E2F reporter RNA transcripts; actives raise or lower the signal
Transcription factor E2F1 (Homo sapiens), sequence (Q01094 whole entry, looked up): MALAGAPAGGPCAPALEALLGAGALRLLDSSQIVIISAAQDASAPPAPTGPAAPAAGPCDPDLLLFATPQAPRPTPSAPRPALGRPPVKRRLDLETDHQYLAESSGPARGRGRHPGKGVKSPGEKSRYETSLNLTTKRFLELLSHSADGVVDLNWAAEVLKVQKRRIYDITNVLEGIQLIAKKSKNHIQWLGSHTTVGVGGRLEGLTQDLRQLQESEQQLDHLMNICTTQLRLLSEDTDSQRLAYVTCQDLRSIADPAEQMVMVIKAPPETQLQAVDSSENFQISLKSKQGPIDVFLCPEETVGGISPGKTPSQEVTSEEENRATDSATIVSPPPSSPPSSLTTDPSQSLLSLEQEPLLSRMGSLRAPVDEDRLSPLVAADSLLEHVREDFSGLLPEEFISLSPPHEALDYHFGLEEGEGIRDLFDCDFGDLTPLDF
In short: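 First, HepG2 cells were transfected with reporter transcription units. Next, they were dosed for 24 h. Then RNA was isolated, converted to cDNA, PCR-amplified, FAM-labeled, HpaI-digested and analyzed by capillary electrophoresis.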

[18] = biological target: CCAAT/enhancer-binding protein beta (Homo sapiens) (UniProt P17676); experiment: ATG_C_EBP_CIS: Attagene CIS-FACTORIAL HepG2 Assay for human CCAAT/Enhancer Binding Protein (C/EBP) beta (AID 2282927); conditions: HepG2 Attagene cis-factorial transcription factor reporter; actives raise or lower the signal
CCAAT/enhancer-binding protein beta (Homo sapiens), sequence (P17676 whole entry, looked up, the tested form may be a part): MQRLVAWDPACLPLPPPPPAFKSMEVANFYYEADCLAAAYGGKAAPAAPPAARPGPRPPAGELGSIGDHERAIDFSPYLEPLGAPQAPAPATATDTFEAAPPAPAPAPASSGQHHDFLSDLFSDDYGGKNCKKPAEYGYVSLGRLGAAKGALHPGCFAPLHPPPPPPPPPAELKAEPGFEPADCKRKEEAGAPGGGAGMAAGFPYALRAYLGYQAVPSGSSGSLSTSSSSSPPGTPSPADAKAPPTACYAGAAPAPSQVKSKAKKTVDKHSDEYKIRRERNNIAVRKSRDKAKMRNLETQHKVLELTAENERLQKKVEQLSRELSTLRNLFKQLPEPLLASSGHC
In short: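 Chemical-treated HepG2 cells (24 h) bearing cis-regulated reporter constructs were processed for total RNA, then reverse transcription, PCR amplification, fluorescent primer extension and fragment analysis; gain- and loss-of-signal were fitted against DMSO.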

[19] = ATG_AP_2_CIS: Attagene CIS-FACTORIAL HepG2 Assay for human Activator Protein 2 (AP-2) (AID 2282932); conditions: HepG2 AP-2 cis-reporter, Attagene transcription factor profiling; actives raise or lower the signal
In short: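 Cells (HepG2) transfected with promoter-driven reporter constructs, treated 24 h. Total RNA reverse-transcribed, reporter cDNA PCR-amplified, FAM-labelled by primer extension, digested, resolved by capillary electrophoresis. Activity fitted both directions versus DMSO.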

[20] = ATG_CMV_CIS: Attagene CIS-FACTORIAL HepG2 Assay for human CMV (Internal Marker) (AID 2282928); conditions: HepG2 CMV promoter reporter, transcription factor profiling; actives raise or lower the signal;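 also: endpoint acts as a background internal control marker rather than a target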
In short: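 24 h chemical treatment, HepG2 with transient multi-reporter transfection; RNA → oligo(dT) RT → PCR → 6-FAM extension → HpaI digest → CE fluorescence. Bidirectional fit, DMSO negative control.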

Measured: AC50

O=C(c1ccc(O)cc1O)c1ccc(O)cc1O
active: [9] 4.43 µM
not listed: [18] | [19] | [20]
inactive: all other assays above

COc1nc(C)nc(NC(=O)NS(=O)(=O)c2ccccc2OCCCl)n1
inactive: [1] | [2] | [3] | [4] | [5] | [6] | [7] | [8] | [9] | [10] | [11] | [12] | [13] | [14] | [15] | [16] | [17]
active: [12] 9.13 µM

O=C(O)C1(C(=O)Nc2ccc(Cl)cc2Cl)CC1
not listed: [20]
inactive: all other assays above

CCCCOC(=O)C(C)Oc1ccc(Oc2ccc(C(F)(F)F)cn2)cc1 (stereo not drawn)
active: [2] 34.9 µM
not listed: [18] | [19] | [20]
inactive: all other assays above

CCCN(CCC)C(=O)SCC
not listed: [2] | [16] | [19]
inactive: all other assays above

COC(=O)c1ccc(I)cc1S(=O)(=O)NC(=O)Nc1nc(C)nc(OC)n1
not listed: [16] | [18] | [19]
inactive: all other assays above

COCCO
not listed: [2] | [19]
inactive: all other assays above
